Experimental data published in PubChem BioAssay (Tox21).
“And” between values parts separate entries of the source, which are not always exact repeats. Equal entries are not always repeated. Records with an inconclusive call do not appear. Some compounds were tested as several samples or in several runs, with calls that do not always agree. The source made the active and inactive calls. The call rests on the fitted dose curve; in most records, active means well fitted curve in the direction sought with a large enough effect in the repeat runs; inconclusive means weak or mixed curves; inactive means no such curve, though single readings can be large; an effect the other way counts as inactive or inconclusive.

Tests used:
[1] = A CellTox Green Cytotoxicity Assay to monitor cytotoxicity in HEK293 cells - 40 hour (AID 1224871); further: nearly all actives have a fitted effect of over 45% in size; further: potency means the concentration at half of the fitted maximal effect
In short: (§1)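 Tox21 screen in HEK293: membrane-impermeant cyanine dye fluoresces on binding dead-cell DNA; compound pinned 5 h post-seeding, plates held at 37 C, signal read repeatedly through 40 h.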

[2] = qHTS RealTime-Glo MT Cell Viability Assay in HEK293 cells - 16 hour (AID 1224872); further: nearly all actives have a fitted effect of over 50% in size; further: potency means the concentration at half of the fitted maximal effect
In short: (§2)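 Quantitative high-throughput screen of the Tox21 10K library in HEK293: cells and RealTime-Glo reagents plated together, compound added at 5 h, luminescence monitored through 40 h at 37 C.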

[3] = qHTS RealTime-Glo MT Cell Viability Assay in HepG2 cells - 8 hour (AID 1224873); further: nearly all actives have a fitted effect of over 55% in size; further: potency means the concentration at half of the fitted maximal effect
In short: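 HepG2 cells mixed with RealTime-Glo MT reagents (NanoLuc plus cell-permeant prosubstrate) were seeded at 600 cells/well, incubated 5 h at 37 C/5% CO2, then pinned with compounds in DMSO; nonlytic luminescence tracked viability during 40 h treatment.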

[4] = qHTS RealTime-Glo MT Cell Viability Assay in HEK293 cells - 40 hour (AID 1224874); conditions: RealTime-Glo luminescence; max response: stronger effect = lower value; further: nearly all actives have a fitted effect of over 50% in size; further: potency means the concentration at half of the fitted maximal effect
In short: (§3)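 HEK293 + NanoLuc + prosubstrate, 600 cells/well; 5 h, 37 C/5% CO2; compound 23 nL in DMSO by pintool; 37 C; luminescence read at 0, 8, 16, 24, 32 and 40 h time points.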

[5] = A CellTox Green Cytotoxicity Assay to monitor cytotoxicity in HEK293 cells - 24 hour (AID 1224875); further: nearly all actives have a fitted effect of over 45% in size; further: potency means the concentration at half of the fitted maximal effect
In short: as §1

[6] = A CellTox Green Cytotoxicity Assay to monitor cytotoxicity in HepG2 cells - 16 hour (AID 1224876); further: nearly all actives have a fitted effect of over 45% in size; further: potency means the concentration at half of the fitted maximal effect
In short: (§4)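 Measurements at 0, 8, 16, 24, 32 and 40 h of treatment captured CellTox Green fluorescence in HepG2 cells that had been co-plated with reagent and preincubated 5 h at 37 C/5% CO2.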

[7] = qHTS RealTime-Glo MT Cell Viability Assay in HepG2 cells - 32 hour (AID 1224877); further: nearly all actives have a fitted effect of over 55% in size; further: potency means the concentration at half of the fitted maximal effect
In short: (§5)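 Compound treatment began 5 h after plating HepG2 cells (600/well) with NanoLuc luciferase and prosubstrate. Plates stayed at 37 C for 40 h; luminescence was captured at six time points, 0 h through 40 h.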

[8] = A CellTox Green Cytotoxicity Assay to monitor cytotoxicity in HepG2 cells - 24 hour (AID 1224878); further: nearly all actives have a fitted effect of over 45% in size; further: potency means the concentration at half of the fitted maximal effect
In short: as §4

[9] = A CellTox Green Cytotoxicity Assay to monitor cytotoxicity in HepG2 cells - 40 hour (AID 1224879); further: nearly all actives have a fitted effect of over 40% in size; further: potency means the concentration at half of the fitted maximal effect
In short: as §4

[10] = qHTS RealTime-Glo MT Cell Viability Assay in HEK293 cells - 0 hour (AID 1224880)
In short: as §3

[11] = A CellTox Green Cytotoxicity Assay to monitor cytotoxicity in HEK293 cells - 32 hour (AID 1224881); further: nearly all actives have a fitted effect of over 40% in size; further: potency means the concentration at half of the fitted maximal effect
In short: as §1

[12] = A CellTox Green Cytotoxicity Assay to monitor cytotoxicity in HepG2 cells - 0 hour (AID 1224882); further: nearly all actives have a fitted effect of over 35% in size; further: potency means the concentration at half of the fitted maximal effect
In short: as §4

[13] = A CellTox Green Cytotoxicity Assay to monitor cytotoxicity in HEK293 cells - 8 hour (AID 1224884); further: nearly all actives have a fitted effect of over 35% in size; further: potency means the concentration at half of the fitted maximal effect
In short: as §1

[14] = qHTS RealTime-Glo MT Cell Viability Assay in HepG2 cells - 16 hour (AID 1224885); further: nearly all actives have a fitted effect of over 50% in size; further: potency means the concentration at half of the fitted maximal effect
In short: as §5

[15] = qHTS RealTime-Glo MT Cell Viability Assay in HEK293 cells - 24 hour (AID 1224886); further: nearly all actives have a fitted effect of over 50% in size; further: potency means the concentration at half of the fitted maximal effect
In short: as §2

[16] = qHTS RealTime-Glo MT Cell Viability Assay in HEK293 cells - 8 hour (AID 1224887); further: nearly all actives have a fitted effect of over 50% in size; further: potency means the concentration at half of the fitted maximal effect
In short: as §3

[17] = A CellTox Green Cytotoxicity Assay to monitor cytotoxicity in HEK293 cells - 16 hour (AID 1224888); further: nearly all actives have a fitted effect of over 35% in size; further: potency means the concentration at half of the fitted maximal effect
In short: as §1

[18] = qHTS RealTime-Glo MT Cell Viability Assay in HepG2 cells - 0 hour (AID 1224889); further: nearly all actives have a fitted effect of over 50% in size; further: potency means the concentration at half of the fitted maximal effect
In short: as §5

[19] = A CellTox Green Cytotoxicity Assay to monitor cytotoxicity in HepG2 cells - 8 hour (AID 1224890); further: nearly all actives have a fitted effect of over 45% in size; further: potency means the concentration at half of the fitted maximal effect
In short: as §4

[20] = A CellTox Green Cytotoxicity Assay to monitor cytotoxicity in HepG2 cells - 32 hour (AID 1224883); further: nearly all actives have a fitted effect of over 50% in size; further: potency means the concentration at half of the fitted maximal effect
In short: as §4
On the % scale 0 is the no-effect control and ±100 the full control effect.

CCO[Si](CCCNC(N)=O)(OCC)OCC
inactive: Potency [1] | Potency [2] | Potency [3] | max response [4] -7.6% and 2.5% | Potency [5] | Potency [6] | Potency [7] | Potency [8] | Potency [9] | Potency [10] | Potency [11] | Potency [12] | Potency [13] | Potency [14] | Potency [15] | Potency [16] | Potency [17] | Potency [18] | Potency [19]

c1ccc2ncccc2c1
inactive: Potency [1] | Potency [2] | Potency [3] | max response [4] -2.01% and 11.7% | Potency [5] | Potency [6] | Potency [7] | Potency [8] | Potency [9] | Potency [10] | Potency [11] | Potency [12] | Potency [20] | Potency [13] | Potency [15] | Potency [16] | Potency [17] | Potency [18] | Potency [19]

Cc1ccc(S(=O)(=O)NCl)cc1
inactive: Potency [1] | Potency [2] | Potency [3] | max response [4] 4.42% and 3.53% | Potency [5] | Potency [6] | Potency [7] | Potency [8] | Potency [9] | Potency [10] | Potency [11] | Potency [20] | Potency [13] | Potency [14] | Potency [15] | Potency [17] | Potency [18] | Potency [19]

CC1(C)O[C@@H]2C[C@H]3[C@@H]4C[C@H](F)C5=CC(=O)C=C[C@]5(C)[C@@]4(F)[C@@H](O)C[C@]3(C)[C@]2(C(=O)CO)O1
active: Potency [18] 3.89 µM and 9.52 µM
inactive: Potency [1] | Potency [2] | Potency [3] | max response [4] -29.2% and -4.18% | Potency [5] | Potency [6] | Potency [7] | Potency [8] | Potency [9] | Potency [12] | Potency [20] | Potency [13] | Potency [15] | Potency [16] | Potency [17] | Potency [19]

c1ccc2c(c1)[nH]c1ccccc12
inactive: Potency [1] | Potency [2] | Potency [3] | max response [4] -8.89% | Potency [5] | Potency [6] | Potency [7] | Potency [8] | Potency [10] | Potency [11] | Potency [20] | Potency [13] | Potency [15] | Potency [17] | Potency [18] | Potency [19]

CN(C)CCCN1c2ccccc2Sc2ccc(Cl)cc21
inactive: Potency [12] | Potency [19]
active: Potency [1] 43.6 µM | Potency [2] 30.9 µM and 21.3 µM | Potency [3] 54.9 µM | Potency [4] 21.9 µM and 21.3 µM | Potency [5] 49 µM | Potency [6] 49 µM and 21.3 µM | Potency [7] 34.7 µM and 23.9 µM | Potency [8] 38.9 µM and 21.3 µM | Potency [9] 24.5 µM and 21.3 µM | Potency [11] 43.6 µM | Potency [20] 24.5 µM and 23.9 µM | Potency [14] 49 µM and 23.9 µM | Potency [15] 24.5 µM and 23.9 µM | Potency [17] 54.9 µM and 26.8 µM
54.9 µM (active) and inactive: Potency [13]

CC(C)(C)c1cccc(C(C)(C)C)c1O
38 µM (active) and inactive: Potency [2]
inactive: max response [4] 1.57% | Potency [6] | Potency [7] | Potency [8] | Potency [9] | Potency [10] | Potency [13] | Potency [14] | Potency [17] | Potency [18] | Potency [19]
53.7 µM (active) and inactive: Potency [11]
47.9 µM (active) and inactive: Potency [1] | Potency [16]
24 µM (active) and inactive: Potency [15]
active: Potency [4] 21.4 µM

COc1ccc(C(=O)c2ccccc2O)c(O)c1
inactive: Potency [2] | Potency [3] | max response [4] -10.4% | Potency [5] | Potency [6] | Potency [7] | Potency [8] | Potency [9] | Potency [10] | Potency [20] | Potency [13] | Potency [14] | Potency [15] | Potency [17] | Potency [18] | Potency [19]
active: Potency [1] 34.6 µM

CC(=O)Oc1ccc(C(c2ccc(OC(C)=O)cc2)c2ccccn2)cc1
inactive: Potency [1] | Potency [2] | Potency [3] | max response [4] -20.4% | Potency [5] | Potency [6] | Potency [7] | Potency [8] | Potency [9] | Potency [11] | Potency [13] | Potency [15] | Potency [17] | Potency [18] | Potency [19]

CCCCCCCCCCCCCO
inactive: Potency [1] | Potency [2] | Potency [3] | max response [4] 3.82% and -0.0255% | Potency [5] | Potency [6] | Potency [7] | Potency [8] | Potency [10] | Potency [11] | Potency [13] | Potency [14] | Potency [15] | Potency [17] | Potency [18] | Potency [19]

CC1(C)C(C=C(Cl)Cl)C1C(=O)OCc1cccc(Oc2ccccc2)c1 (stereo unspecified)
inactive: Potency [1] | Potency [2] | Potency [3] | max response [4] -20.8% and -17.3% | Potency [5] | Potency [6] | Potency [7] | Potency [8] | Potency [9] | Potency [10] | Potency [12] | Potency [20] | Potency [13] | Potency [15] | Potency [16] | Potency [17] | Potency [18] | Potency [19]

Nc1ccc(N)c(Cl)c1
inactive and 27.5 µM (active): Potency [6] | Potency [11] | Potency [13]
inactive and 38.9 µM (active): Potency [1] | Potency [12] | Potency [19]
active: Potency [2] 48.9 µM | Potency [16] 21.8 µM and 43.6 µM
inactive and 49 µM (active): Potency [3]
inactive and 43.6 µM (active): Potency [8] | Potency [9] | Potency [20]
inactive: max response [4] -27.4% and -12.8% | Potency [7] | Potency [10] | Potency [15] | Potency [18]
